Measured values as given in the supplement of paper PMC10849652.
The full data set covers some 8,800 targets. This sample favours those with a hit. About 0.5% of all pairs of compound and target were hits.

Columns and labels:
Assay in all cases: log2 fold change, soluble protein after heating vs DMSO (PISA); higher = thermal stabilisation; K562 lysate, 10 uM; active = over 0.2 and 3.5 SD of the protein, either way, in both replicates (recomputed)
[1] = compound: CN1CC[C@H](c2c(O)cc(O)c3c(=O)cc(-c4ccccc4Cl)oc23)[C@H](O)C1 [alvocidib]
In short: (§1)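 Thermal stability, expressed as log-two fold change relative to solvent controls, is given from duplicates. Crude K562 extract in PBS pH 7.4 with 1 mM MgCl2, at 1 mg/mL protein, was treated with 10 μM compound for 30 min and heated in aliquots for 3 min across 48°C-58°C. After pooling, adjustment to 0.5% NP-40 at 4°C and centrifugation at 21,000xg for 90 min, supernatant protein was measured by TMTpro 16plex LC-MS/MS with channel sums equalised.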

[2] = compound: CN1CCc2c(c3ccccc3n2Cc2ccc(C(=O)NO)cc2)C1 [Tubastatin A]
In short: as §1

[3] = compound: CNC(=O)C1=CC=CC=C1NC2=NC(=NC=C2Cl)NC3=C(C=C(C=C3)N4CCOCC4)OC
In short: as §1

[4] = compound: CNC(=O)c1ccc(Nc2ncc(C(F)(F)F)c(NCc3nccnc3N(C)S(C)(=O)=O)n2)cc1 [defactinib]
In short: as §1

[5] = compound: CNc1nc(-c2ccc3c(N)n[nH]c3c2)cc(N2C[C@@H](C(=O)NC3CCCCC3)CC[C@H]2C)n1
In short: as §1

[6] = compound: COC(=O)N[C@@H](C)CNc1nccc(-c2cn(C(C)C)nc2-c2cc(Cl)cc(NS(C)(=O)=O)c2F)n1 [encorafenib]
In short: as §1

[7] = compound: COC(=O)[C@H](CCSC)NC(=O)C1=C(C=C(C=C1)NC[C@H](CS)N)C2=CC=CC=C2
In short: as §1

[8] = compound: COc1cc(Nc2ncc3c(n2)-c2ccc(Cl)cc2C(c2c(F)cccc2OC)=NC3)ccc1C(=O)O [alisertib]
In short: as §1

[9] = compound: COc1cc2nc(-c3cc(F)ccc3O)nc(N[C@@H]3CNC[C@H]3C(C)(C)O)c2cc1OC
In short: as §1

[10] = compound: COc1cc2ncnc(Nc3ccc(F)c(Cl)c3)c2cc1OCCCN1CCOCC1 [gefitinib]
In short: as §1

[11] = compound: CS(=O)(=O)CCNCc1ccc(-c2ccc3ncnc(Nc4ccc(OCc5cccc(F)c5)c(Cl)c4)c3c2)o1 [lapatinib]
In short: as §1

[12] = compound: CS(=O)(=O)N1CCN(Cc2cc3nc(-c4cccc5[nH]ncc45)nc(N4CCOCC4)c3s2)CC1 [pictilisib]
In short: as §1

[13] = compound: C[C@@H](Oc1cc(-c2cnn(C3CCNCC3)c2)cnc1N)c1c(Cl)ccc(F)c1Cl [crizotinib]
In short: as §1

[14] = compound: C[C@H](C1=CC=C(C=C1)C(=O)NC2=C3C=CNC3=NC=C2)N
In short: as §1

[15] = compound: C[C@H](Nc1ncnc2nc[nH]c12)c1cc2cccc(Cl)c2c(=O)n1-c1ccccc1 [duvelisib]
In short: as §1

[16] = compound: Cc1cc(Nc2cc(CN3CCOCC3)c3nc(C)c(Cc4ccc(Cl)cc4F)n3n2)n[nH]1 [gandotinib]
In short: as §1

[17] = compound: Cc1cc(Nc2cc(N3CCN(C)CC3)nc(Sc3ccc(NC(=O)C4CC4)cc3)n2)n[nH]1 [tozasertib]
In short: as §1

[18] = compound: Cc1ccc(-n2nc(C(C)(C)C)cc2NC(=O)Nc2ccc(OCCN3CCOCC3)c3ccccc23)cc1 [doramapimod]
In short: as §1

[19] = compound: Cc1ccc(NC(=O)c2ccc(CN3CC[C@H](N(C)C)C3)c(C(F)(F)F)c2)cc1Nc1nccc(-c2cncnc2)n1 [bafetinib]
In short: as §1

[20] = compound: Cc1cccc(CC(=O)N2CCc3c2ccc(-c2cn(C)c4ncnc(N)c24)c3F)n1
In short: as §1

Measured: log2 fold change

LZTS1 (UniProt Q9Y250)
Sequence of UniProt Q9Y250 (Q9Y250 whole entry, looked up): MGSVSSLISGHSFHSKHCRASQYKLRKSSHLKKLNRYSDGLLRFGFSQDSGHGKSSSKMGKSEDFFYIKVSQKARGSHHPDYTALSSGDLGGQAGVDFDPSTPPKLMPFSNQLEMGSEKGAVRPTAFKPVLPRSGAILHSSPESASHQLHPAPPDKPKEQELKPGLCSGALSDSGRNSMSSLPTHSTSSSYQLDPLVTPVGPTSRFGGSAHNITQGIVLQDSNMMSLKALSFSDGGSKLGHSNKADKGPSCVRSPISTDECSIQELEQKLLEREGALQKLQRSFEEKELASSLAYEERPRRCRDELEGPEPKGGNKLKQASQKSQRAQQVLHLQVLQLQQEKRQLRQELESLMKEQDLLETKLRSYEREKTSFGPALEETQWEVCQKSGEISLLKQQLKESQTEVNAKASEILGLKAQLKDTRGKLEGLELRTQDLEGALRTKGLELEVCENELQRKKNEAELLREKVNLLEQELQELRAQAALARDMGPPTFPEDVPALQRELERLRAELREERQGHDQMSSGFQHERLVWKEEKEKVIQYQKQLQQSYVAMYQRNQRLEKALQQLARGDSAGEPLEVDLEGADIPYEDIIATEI
inactive: [1] 0.054 | [2] 0.326 | [3] -0.037 | [4] -0.101 | [5] 0.709 | [6] -0.071 | [7] 0.001 | [8] -0.022 | [9] 0.129 | [10] -0.08 | [11] -0.136 | [12] -0.222 | [13] -0.821 | [14] -0.233 | [15] 0.308 | [16] -0.137 | [17] -0.1 | [18] 0.177 | [19] -0.268 | [20] 0.083

KIF2C (UniProt Q99661)
inactive: [1] 0.011 | [2] -0.18 | [3] -0.006 | [4] 0.018 | [5] 0.002 | [6] 0.004 | [7] 0.096 | [8] -0.006 | [9] 0.001 | [10] -0.014 | [11] 0.002 | [12] -0.003 | [13] -0.007 | [14] 0.004 | [15] 0.011 | [16] -0.051 | [17] -0.008 | [18] 0.022 | [19] 0.004 | [20] -0.002

MRPL10 isoform 2 (UniProt Q7Z7H8)
inactive: [1] 0.024 | [2] -0.013 | [3] -0.035 | [4] 0.023 | [5] 0.074 | [6] 0.031 | [7] 0.183 | [8] 0.028 | [9] -0.025 | [10] -0.019 | [11] -0.02 | [12] -0.041 | [13] -0.104 | [14] 0.152 | [15] 0.034 | [16] -0.037 | [17] -0.01 | [18] 0.104 | [19] -0.059 | [20] -0.012

KIF2A isoform 4 (UniProt O00139)
inactive: [1] 0 | [2] -0.148 | [3] 0.005 | [4] 0.01 | [5] -0.024 | [6] 0.012 | [7] 0.093 | [8] 0.004 | [9] -0.014 | [10] 0.011 | [11] -0.004 | [12] -0.006 | [13] -0.004 | [14] 0.026 | [15] 0.022 | [16] -0.066 | [17] 0.01 | [18] 0.055 | [19] -0.006 | [20] 0.037

LRWD1 (UniProt Q9UFC0)
inactive: [1] 0.027 | [2] -0.2 | [3] -0.049 | [4] 0.059 | [5] -0.051 | [6] 0.01 | [7] 0.11 | [8] -0.001 | [9] 0.017 | [10] -0.024 | [11] -0.026 | [12] -0.049 | [13] -0.199 | [14] -0.011 | [15] 0 | [16] -0.102 | [17] -0.007 | [18] 0.029 | [19] -0.082 | [20] 0.019

KIF11 (UniProt P52732)
inactive: [1] 0.008 | [2] -0.107 | [3] 0.035 | [4] -0.007 | [5] -0.022 | [6] 0.034 | [7] 0.032 | [8] -0.013 | [9] -0.003 | [10] 0.016 | [11] 0 | [12] 0.021 | [13] 0.001 | [14] -0.03 | [15] 0.017 | [16] -0.042 | [17] 0.006 | [18] 0.014 | [19] -0.014 | [20] 0.063

MLXIP (UniProt Q9HAP2)
inactive: [1] -0.035 | [2] -0.016 | [3] -0.049 | [4] -0.029 | [5] -0.017 | [6] 0.027 | [7] -0.016 | [8] 0.002 | [9] -0.051 | [10] -0.047 | [11] -0.009 | [12] -0.049 | [13] -0.023 | [14] -0.052 | [15] -0.078 | [16] -0.032 | [17] 0.019 | [18] 0.009 | [19] -0.01 | [20] 0.043

KNL1 (UniProt Q8NG31)
Sequence of UniProt Q8NG31 (Q8NG31 whole entry, looked up): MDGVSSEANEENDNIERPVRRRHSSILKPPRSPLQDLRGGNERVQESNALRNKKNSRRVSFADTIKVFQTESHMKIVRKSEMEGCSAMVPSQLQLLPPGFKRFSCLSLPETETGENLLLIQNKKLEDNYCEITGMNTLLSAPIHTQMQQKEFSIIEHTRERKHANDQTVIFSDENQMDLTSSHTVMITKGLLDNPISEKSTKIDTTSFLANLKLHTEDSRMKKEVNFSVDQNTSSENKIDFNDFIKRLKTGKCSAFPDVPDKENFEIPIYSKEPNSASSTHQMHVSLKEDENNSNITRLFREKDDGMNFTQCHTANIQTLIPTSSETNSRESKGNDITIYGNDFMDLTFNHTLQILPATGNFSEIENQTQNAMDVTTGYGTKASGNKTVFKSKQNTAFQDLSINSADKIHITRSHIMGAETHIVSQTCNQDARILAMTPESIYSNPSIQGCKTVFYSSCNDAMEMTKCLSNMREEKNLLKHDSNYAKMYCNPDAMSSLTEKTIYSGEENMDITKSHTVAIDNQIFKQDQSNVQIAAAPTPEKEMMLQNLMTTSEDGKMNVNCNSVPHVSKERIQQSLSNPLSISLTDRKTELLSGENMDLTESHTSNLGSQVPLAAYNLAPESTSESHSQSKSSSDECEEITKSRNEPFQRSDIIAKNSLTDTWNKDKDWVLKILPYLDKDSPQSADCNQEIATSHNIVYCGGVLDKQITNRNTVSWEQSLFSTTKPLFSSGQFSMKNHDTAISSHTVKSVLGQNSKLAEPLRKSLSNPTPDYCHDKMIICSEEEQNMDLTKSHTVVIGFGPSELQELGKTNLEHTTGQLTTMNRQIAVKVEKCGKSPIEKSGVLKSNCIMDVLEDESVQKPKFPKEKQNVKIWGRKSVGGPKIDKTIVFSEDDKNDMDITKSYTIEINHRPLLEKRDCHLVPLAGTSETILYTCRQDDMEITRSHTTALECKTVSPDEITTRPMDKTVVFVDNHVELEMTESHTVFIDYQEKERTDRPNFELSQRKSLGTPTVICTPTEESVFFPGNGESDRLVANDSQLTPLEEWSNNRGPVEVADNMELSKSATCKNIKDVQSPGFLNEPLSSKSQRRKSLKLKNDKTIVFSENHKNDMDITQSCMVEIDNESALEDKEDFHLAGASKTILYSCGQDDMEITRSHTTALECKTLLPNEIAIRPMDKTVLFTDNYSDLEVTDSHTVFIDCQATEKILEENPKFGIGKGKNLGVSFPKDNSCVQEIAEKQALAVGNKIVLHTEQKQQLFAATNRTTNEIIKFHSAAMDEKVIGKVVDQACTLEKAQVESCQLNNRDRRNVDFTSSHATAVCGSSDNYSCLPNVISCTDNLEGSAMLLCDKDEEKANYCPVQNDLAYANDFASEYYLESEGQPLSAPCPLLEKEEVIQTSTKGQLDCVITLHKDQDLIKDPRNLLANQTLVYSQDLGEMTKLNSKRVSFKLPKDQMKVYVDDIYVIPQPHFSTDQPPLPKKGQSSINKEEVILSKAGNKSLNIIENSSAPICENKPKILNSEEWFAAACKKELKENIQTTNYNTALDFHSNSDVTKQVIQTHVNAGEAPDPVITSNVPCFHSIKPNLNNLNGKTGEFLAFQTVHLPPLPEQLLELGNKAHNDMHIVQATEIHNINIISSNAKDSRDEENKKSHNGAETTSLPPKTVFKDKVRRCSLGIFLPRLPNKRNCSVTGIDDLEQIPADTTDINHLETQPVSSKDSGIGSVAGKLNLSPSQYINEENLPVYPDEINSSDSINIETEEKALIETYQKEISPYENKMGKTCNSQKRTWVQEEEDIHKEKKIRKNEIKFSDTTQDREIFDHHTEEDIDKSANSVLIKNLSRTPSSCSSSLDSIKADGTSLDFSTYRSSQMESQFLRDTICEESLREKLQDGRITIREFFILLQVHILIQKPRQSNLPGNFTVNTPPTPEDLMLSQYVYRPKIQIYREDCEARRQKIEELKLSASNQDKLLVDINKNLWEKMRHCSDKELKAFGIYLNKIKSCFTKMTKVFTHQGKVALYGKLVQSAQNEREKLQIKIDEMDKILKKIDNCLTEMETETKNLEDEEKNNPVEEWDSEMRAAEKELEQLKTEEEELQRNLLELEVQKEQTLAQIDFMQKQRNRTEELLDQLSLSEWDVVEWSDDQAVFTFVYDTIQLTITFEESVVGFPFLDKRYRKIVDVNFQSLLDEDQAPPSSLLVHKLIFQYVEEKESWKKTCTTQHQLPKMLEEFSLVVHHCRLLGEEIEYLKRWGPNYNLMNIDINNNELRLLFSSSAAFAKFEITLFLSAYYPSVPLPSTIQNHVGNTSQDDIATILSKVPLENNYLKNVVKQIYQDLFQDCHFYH
inactive: [1] -0.008 | [2] -0.073 | [3] 0.024 | [4] -0.007 | [5] 0.018 | [6] 0.043 | [7] 0.055 | [8] -0.032 | [9] 0.004 | [10] 0.008 | [11] 0.007 | [12] -0.031 | [13] -0.015 | [14] -0.011 | [15] -0.001 | [16] -0.032 | [17] -0.027 | [18] 0.008 | [19] -0.017 | [20] 0.016

LDAH isoform 2 (UniProt Q9H6V9)
Sequence of UniProt Q9H6V9 (Q9H6V9 whole entry, looked up): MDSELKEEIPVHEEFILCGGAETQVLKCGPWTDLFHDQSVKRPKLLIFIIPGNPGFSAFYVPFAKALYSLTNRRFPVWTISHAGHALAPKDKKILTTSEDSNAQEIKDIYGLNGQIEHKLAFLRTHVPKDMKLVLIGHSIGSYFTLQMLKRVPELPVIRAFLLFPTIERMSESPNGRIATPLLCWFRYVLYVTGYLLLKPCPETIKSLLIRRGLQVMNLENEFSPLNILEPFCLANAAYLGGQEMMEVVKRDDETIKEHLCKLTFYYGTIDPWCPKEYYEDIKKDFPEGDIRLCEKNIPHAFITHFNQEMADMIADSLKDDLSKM
inactive: [1] 0.003 | [2] -0.124 | [3] -0.012 | [4] 0.012 | [5] -0.027 | [6] -0.03 | [7] 0.048 | [8] 0 | [9] -0.036 | [10] 0.004 | [11] 0.014 | [12] 0.006 | [13] -0.062 | [14] -0.016 | [15] 0.008 | [16] -0.036 | [17] 0.06 | [18] 0.021 | [19] -0.01 | [20] 0.143

KIF22 (UniProt Q14807)
inactive: [1] -0.121 | [2] 0.099 | [3] -0.059 | [4] 0.175 | [5] 0.137 | [6] 0.012 | [7] -0.017 | [8] 0.011 | [9] 0.171 | [10] -0.013 | [11] -0.149 | [12] -0.07 | [13] -0.29 | [14] -0.201 | [15] -0.02 | [16] 0.238 | [17] -0.043 | [18] -0.009 | [19] -0.068 | [20] 0.33

MAPK14 (UniProt Q16539)
Sequence of UniProt Q16539 (Q16539 whole entry, looked up): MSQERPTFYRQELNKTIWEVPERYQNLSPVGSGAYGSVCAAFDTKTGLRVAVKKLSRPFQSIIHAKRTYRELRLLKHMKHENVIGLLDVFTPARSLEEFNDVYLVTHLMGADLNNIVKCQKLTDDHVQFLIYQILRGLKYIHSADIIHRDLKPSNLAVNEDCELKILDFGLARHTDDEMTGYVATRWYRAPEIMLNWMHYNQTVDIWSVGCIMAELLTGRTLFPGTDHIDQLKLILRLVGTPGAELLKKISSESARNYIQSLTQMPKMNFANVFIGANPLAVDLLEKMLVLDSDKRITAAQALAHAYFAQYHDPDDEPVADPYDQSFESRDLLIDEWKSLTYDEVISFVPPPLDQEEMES
inactive: [1] 0.007 | [2] -0.203 | [3] 0.38 | [4] -0.053 | [5] -0.043 | [6] 0.488 | [7] 0.314 | [8] -0.144 | [9] 0.011 | [10] 0.295 | [11] -0.047 | [12] -0.004 | [13] -0.094 | [14] -0.034 | [15] -0.026 | [16] -0.037 | [17] 0.009 | [20] 0.015
active: [19] 1.03

MBTPS1 (UniProt Q14703)
Sequence of UniProt Q14703 (Q14703 whole entry, looked up): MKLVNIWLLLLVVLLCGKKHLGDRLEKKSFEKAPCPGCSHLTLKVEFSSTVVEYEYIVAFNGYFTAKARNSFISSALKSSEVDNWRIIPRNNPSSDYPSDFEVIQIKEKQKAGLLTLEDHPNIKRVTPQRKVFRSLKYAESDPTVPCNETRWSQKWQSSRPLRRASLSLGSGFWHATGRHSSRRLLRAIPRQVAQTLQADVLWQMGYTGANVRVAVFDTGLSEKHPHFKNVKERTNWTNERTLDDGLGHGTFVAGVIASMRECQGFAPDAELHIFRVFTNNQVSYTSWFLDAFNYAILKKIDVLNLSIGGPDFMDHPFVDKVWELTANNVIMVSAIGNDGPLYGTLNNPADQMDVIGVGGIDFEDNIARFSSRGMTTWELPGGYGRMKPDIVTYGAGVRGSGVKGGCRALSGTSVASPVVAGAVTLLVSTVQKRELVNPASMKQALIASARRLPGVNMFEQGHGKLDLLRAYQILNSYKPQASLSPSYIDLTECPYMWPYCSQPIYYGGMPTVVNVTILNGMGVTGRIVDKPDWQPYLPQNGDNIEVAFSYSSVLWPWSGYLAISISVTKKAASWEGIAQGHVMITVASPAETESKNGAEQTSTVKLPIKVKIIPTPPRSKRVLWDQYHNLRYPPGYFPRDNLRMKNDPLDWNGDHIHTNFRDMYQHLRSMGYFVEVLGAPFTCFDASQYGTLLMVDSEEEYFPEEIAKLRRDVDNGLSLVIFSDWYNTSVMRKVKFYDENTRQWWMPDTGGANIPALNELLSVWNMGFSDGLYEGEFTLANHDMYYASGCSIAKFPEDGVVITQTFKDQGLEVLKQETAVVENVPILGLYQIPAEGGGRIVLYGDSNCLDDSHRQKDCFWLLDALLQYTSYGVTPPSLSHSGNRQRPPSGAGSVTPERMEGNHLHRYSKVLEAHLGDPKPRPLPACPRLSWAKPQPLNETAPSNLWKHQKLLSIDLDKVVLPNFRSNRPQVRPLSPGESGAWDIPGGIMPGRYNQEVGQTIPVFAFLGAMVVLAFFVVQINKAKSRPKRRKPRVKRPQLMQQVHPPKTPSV
inactive: [1] 0.096 | [2] -0.058 | [3] 0.013 | [4] -0.002 | [5] 0.029 | [6] 0.048 | [7] -0.036 | [12] 0.012 | [13] -0.008 | [14] 0.114 | [15] -0.006 | [16] -0.164 | [17] -0.009 | [18] 0.01 | [19] -0.001 | [20] -0.15
